Screening results: PubChem BioAssay, The Scripps Research Institute Molecular Screening Center
DAX1 inh-1: DAX1 (NR0B1) inhibition, primary screen; HEK293T StAR-luciferase reporter, SF-1/DAX-1 repression relief; inhibition, % at 6.8 µM; 370,000 tested, 1.1% active; AID 652010;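 active means inhibition above the mean over all tested compounds plus 3 SD, cut at about 3.6% in these data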;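 further: 0% = DAX-1 cells with DMSO and 100% = cells lacking DAX-1 with DMSO; higher inhibition means more luminescence from relief of DAX-1 repression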
hgDAF12 agonist: hgDAF-12 agonism, primary luciferase screen; HEK293 GAL4-hgDAF12 UAS-luciferase reporter, agonist luminescence; normalized to butyrate control; activation, % at 6.8 µM; 370,000 tested, 1.8% active;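 active means activation above a cutoff set at the mean of all screened compounds plus 3 SD, cut at about 10% in these data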;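 further: 0% = DMSO wells and 100% = sodium butyrate wells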
ssDAF-12 act: activators of S. stercoralis DAF-12 nuclear receptor | HEK293 ssDAF-12/GRIP1 lit1-tk-luc reporter, luminescence; % of 3 µM dafachronic acid response | activation, % at 6.8 µM | 370,000 tested, 1% active;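 active means activation above the mean over all tested compounds plus 3 SD, cut at about 0.9% in these data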;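 further: 0% = DMSO-only wells and 100% = 3 µM delta7-dafachronic acid wells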
hcDAF-12 act: activators of H. contortus DAF-12 nuclear receptor; HEK293 hcDAF-12 lit1-tk-luc reporter, luminescence; 0% DMSO, 100% Δ7-dafachronic acid; activation, % at 6.8 µM; 370,000 tested, 1.4% active;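 active means activation above the mean of all tested compounds plus 3 SD, cut at about 5.5% in these data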;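 further: 100% = response to 3 µM Δ7-dafachronic acid high control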
DAX1 inh-2: inhibits human nuclear receptor DAX1 | HEK293 Gal4-DAX1 luciferase reporter, luminescence | inhibition, % at 6.75 µM | 340,000 tested, 0.99% active;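 active means inhibition above the mean over all tested compounds plus 3 SD, cut at about 4.2% in these data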;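 further: 0% = DAX1-transfected cells with DMSO and 100% = empty-vector control cells with DMSO; inhibition shows as a rise in luminescence from relieved DAX1 repression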
Target sequence (P51843 207-470 limits assumed): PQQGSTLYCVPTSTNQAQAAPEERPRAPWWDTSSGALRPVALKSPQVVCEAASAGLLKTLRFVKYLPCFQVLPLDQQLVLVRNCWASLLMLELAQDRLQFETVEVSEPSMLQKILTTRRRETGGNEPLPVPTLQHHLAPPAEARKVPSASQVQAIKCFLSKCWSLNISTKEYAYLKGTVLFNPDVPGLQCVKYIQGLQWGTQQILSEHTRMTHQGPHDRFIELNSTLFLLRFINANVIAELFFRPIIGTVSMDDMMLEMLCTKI
SMARCA2 activ: SMARCA2 function activation, primary screen. MG213 cells, MMTV-luciferase reporter, dexamethasone, overnight. activation, % at 9.1 µM. 370,000 tested, 1% active; in the data active means activation above about 7.8%;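 further: 0% = vehicle wells and 100% = reference activator wells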
* = called active by the depositor; nt = no result shown. Hits are enriched below; roughly 4.8% of the tested compounds scored in any of these assays.

SMILES	DAX1 inh-1	hgDAF12 agonist	ssDAF-12 act	hcDAF-12 act	DAX1 inh-2	SMARCA2 activ
N/C(=N\OC(=O)COc1ccccc1)c1ccccn1	2.7	11.1*	-0.6	0.3	2.5	5.1
CCC(CC)C(=O)Nc1cccc(C(=O)NCCc2ccccc2)c1	1.4	7.9	-1.4	1.7	0.9	-2.3
CCN(C[C@H]1N[C@@](Cc2ccccc2)(C(=O)OC)[C@H]2C(=O)N(C)C(=O)[C@@H]12)C(=O)COC	-0.5	-2.1	-1.1	-1.7	-0.3	-1.1
CC(=O)Nc1ccc(-c2cc3ccccc3o2)cc1	3.5	10.4	0.9*	4.5	4.5*	5.8
CC(=O)c1ccc(Nc2ncnc3c2oc2ccccc23)cc1	1.2	9.7	1.0*	2.5	1.7	1.5
CC(=O)c1cc2c(cc1N/C(=N/S(=O)(=O)c1ccccc1)c1ccc(Cl)cc1)OCO2	-0.4	0.8	1.6*	4.2	0.3	-2.2
CCOC(=O)N1CCN(C/C(C)=C/c2ccccc2)CC1	0.2	-1.8	-0.3	-0.5	0.6	-2.2
COc1cccc(C(C)(O)c2nc(-c3cnc4ccccc4c3)cs2)c1 (centres undefined)	-2.0	-1.3	-1.6	-1.9	nt	-1.1
CC(=O)Oc1ccc(C(=O)Nc2ccccc2C(=O)Nc2cccc(C(=O)O)c2)cc1	0.2	0.6	-1.0	-1.4	5.4*	1.6
COc1ccccc1CC(=O)Nc1ccc(C(=O)N2CCCCC2)cc1	3.9*	0.3	-0.8	0.2	0.7	1.4
CC(=O)Nc1ccc(-c2cc(N)n(-c3ccccc3)n2)cc1	3.9*	11.3*	-0.8	4.4	2.2	2.2
O=C(Nc1ccc(C(=O)O)cc1)/C(=C\c1ccc([N+](=O)[O-])cc1)NC(=O)c1ccco1	-0.3	-2.2	-1.2	0.3	4.3*	-3.6
CC(C)(C)C(=O)Nc1ccc(C(=O)COC(=O)C2CC2)cc1	2.2	1.3	0.1	3.8	0.2	7.2
CCOc1ccc(CNC2CCCc3ccccc32)cc1 (centres undefined)	-0.1	-0.1	-0.9	-2.5	9.1*	-2.2
O=C(CC(c1ccc(F)cc1)c1ccco1)Nc1nccs1 (centres undefined)	-0.9	-1.2	2.1*	-0.8	-0.7	-1.9
O=c1c(Br)c(N2CCOCC2)cnn1-c1ccccc1	1.7	3.0	-1.0	3.2	1.7	1.6
CC(OC(=O)c1nccnc1N)C(=O)Nc1ccc(S(=O)(=O)N2CCCC2)cc1 (centres undefined)	0.5	-1.2	-1.0	-1.3	4.6*	-2.4
O=C(CSc1ccc(-c2cccc([N+](=O)[O-])c2)nn1)N1CCCC1	-0.3	0.4	-0.9	-1.4	2.2	-2.0
C=C1CCC[C@]2(C)C[C@H]3OC(=O)C(CN4CCCCC4CO)[C@H]3CC12 (some centres undefined)	-0.8	-3.2	-1.0	-1.3	-2.0	-0.9
O=C(NCCc1nc2ccccc2[nH]1)c1ccc(F)cc1	nt	nt	nt	nt	0.8	nt
CC(C)Cn1c(N)c(C(=O)COC(=O)/C=C/c2cccs2)c(=O)n(C)c1=O	-2.1	-4.9	-2.6	-4.0	-3.3	-7.2
COc1cccc(-c2cc3nc4c(c(NCC(C)(C)CN(C)C)n3n2)CCCC4)c1	2.0	6.1	-2.0	-0.5	4.3*	-3.1
O=C1C2CCCN2C(c2ccc(F)c(F)c2)N1c1cccc(Cl)c1 (centres undefined)	-0.8	0.4	-0.9	-1.4	4.4*	-0.8
COc1ccc(NC(=O)CSc2ncnc3sc(C)cc23)cc1	-0.2	-0.6	-1.4	-3.0	0.1	-2.1
CCOC(=O)Cn1nnnc1C(C(C)C)N(Cc1cccs1)Cc1cc2cc(C)ccc2[nH]c1=O (centres undefined)	-0.6	-1.1	-1.6	-0.4	4.3*	-1.3
O=C(OCc1cccc(F)c1)c1ccc2c(=O)n3c(nc2c1)CCC3	-0.5	2.2	-1.1	-2.1	4.5*	2.0
CCOC(=O)c1c(C)[nH]c(C(=O)OCc2csc(CC(=O)Nc3ccccc3C)n2)c1C	-1.0	-2.4	-1.0	-0.6	-2.4	-0.3
CNc1nc(N)c([N+](=O)[O-])c(NCC2CCCO2)n1 (centres undefined)	-0.1	0.3	-0.7	-1.8	5.2*	-0.6
CCn1c(SCC(=O)N2CCCCC2)nc2c1c(=O)n(C)c(=O)n2C	0.0	-2.0	-1.1	-2.4	0.6	-3.0
